RMI FANCM FP = blocks RMI1/RMI2 complex binding to FANCM MM2 peptide; Fluorescence polarization, RMI core complex with F-MM2 peptide; hits give low values; FP signal (polarization) at 33 µM; actives 0.58% (n = 70,000); in the data active = FP signal below about 40
Numbers without * were called inactive; ! = a repeat was not active. Only a selection was taken, and hits are over-represented in it overall.

SMILES | RMI FANCM FP
COc1cccc(NC(=O)N2CCN(c3ccc(-c4ccccc4C)nn3)CC2)c1 | 71
CC1(C)S[C@@H]2[C@H](NC(=O)Cc3ccccc3)C(=O)N2[C@H]1C(=O)O | 63
CC(C)(C)NCC(O)COc1cccc2c1C[C@H](O)[C@H](O)C2 (some centres undefined) | -57*!
CC(C)N1CCc2c(sc(NC(=O)c3ccn(C)n3)c2C(N)=O)C1 | 74
COc1ccc(-c2c(C#N)c(SCC(=O)c3ccc4c(c3)OCCO4)nc3c2C(=O)CC(C)(C)C3)cc1 | 164
O=C1/C(=C/c2cccnc2)SC(=S)N1c1ccccc1F | 61
COc1cc(C)c(C)cc1S(=O)(=O)NCC(c1ccc(N(C)C)cc1)N1CCc2ccccc21 (centres undefined) | 19*
O=C(O[C@@H]1Cc2c(O)cc(O)cc2O[C@@H]1c1cc(O)c(=O)c2c(O)c(O)cc([C@H]3Oc4cc(O)cc(O)c4C[C@H]3O)c2c1)c1cc(O)c(O)c(O)c1 | 46
NC(=O)NC(=O)Cc1nc2ccccc2s1 | 53
Cc1nc(-n2nc(-c3ccco3)cc2NC(=O)c2ccco2)[nH]c(=O)c1C | 46
O=c1/c(=C\c2ccc(Cl)cc2)sc2nc(-c3ccc(Cl)cc3)nn12 | 59
Cc1cc(C)c(S(=O)(=O)NCc2ccc3c(c2)OCO3)cc1[N+](=O)[O-] | 59
O=C(COc1ccc(F)cc1)NCCCn1nc(-c2ccco2)ccc1=O | 68
CCOC(=O)CN1C(c2ccccc2F)Nc2ccc(Br)cc2C1c1ccccc1 (centres undefined) | 27*
CC(C)N1CCc2c(sc(NC(=O)CN3C(=O)c4ccccc4C3=O)c2C(N)=O)C1 | -4*
CC(C)N1CCc2c(sc(N)c2C(N)=O)C1 | -30*
Cc1ccc(Cc2nnc(NC(=O)C3CC3)o2)cc1C | 64
COc1ccc(SCC(=O)Nc2ccc3c(c2)C(=O)N(C)C3=O)cc1 | 66
CCOC(=O)Cc1csc(=Nc2ccc(C)cc2)n1CCO | 54
CCOC(=O)c1c(NC(=O)CCS(=O)(=O)c2ccc(Cl)cc2)sc2c1CCN(C(C)=O)C2 | 66
CCOC(=O)N1CCN(C(c2ccncc2)c2c(C)[nH]c3ccccc23)CC1 (centres undefined) | 58
O=C(NCc1ccc2c(c1)OCO2)C(=O)NCC1CCN(Cc2ccccc2)CC1 | 68
O=C(O)C1=CC(=C(c2ccc(O)c(C(=O)O)c2)c2ccc(O)c(C(=O)O)c2)C=CC1=O | -9*
CCOC(=O)c1ccc(N=Cc2ccc(OC(=O)c3ccc(F)cc3)c(OC)c2)cc1 | 60
CCOC(=O)c1c(NC(=O)CCSc2nc3c(c(-c4ccccc4)c2C#N)C(=O)CC(C)(C)C3)sc2c1CCCCC2 | 89
SMILES | RMI FANCM FP
COc1cccc(C2CC(c3ccc(C)cc3)=NN2C(=O)C(F)(F)F)c1OC (centres undefined) | 66
Cc1nc(-n2nc(-c3ccco3)cc2NC(=O)COc2ccc(Cl)cc2)[nH]c(=O)c1C | 57
CCN(c1ccccc1)S(=O)(=O)c1ccc(C(=O)N(CCCN(C)C)c2nc3cc4c(cc3s2)OCO4)cc1 | 135
Cc1ccc2c(c1)sc(=NC(=O)c1ccnn1C)n2C | 65
CCN1CCC[C@H]1CNC(=O)c1c(OC)ccc(I)c1O | 54
N#Cc1cc2ccccc2oc1=O | 60
O=C(CSc1nc(CC(=O)NCc2cccs2)cc(=O)[nH]1)NCc1ccc2c(c1)OCO2 | 60
ONC=Nc1nonc1-c1cccnc1 | 55
Cc1ccc2occ(C=O)c(=O)c2c1 | 17*
COc1ccc(-c2cc(-c3ccc(C)c(C)c3)nc(SCC(=O)NCc3ccc4c(c3)OCO4)c2C#N)cc1OC | 104
Cc1cc(C=C(C#N)C#N)c(C)n1-c1ccc(C(F)(F)F)cc1 | 61
Cc1ccc(C)c(S(=O)(=O)N=C2C=C(Cl)C(=O)c3ccccc32)c1 | 20*
Cc1ccc(-c2csc(NC(=O)c3ccnn3C)n2)cc1C | 67
O=C(CCN1C(=O)/C(=C\c2ccco2)SC1=S)Nc1cccc(Br)c1 | 9*
CCOC(=O)c1c(C)[nH]c(C(=O)CSc2ccc(Cl)cc2)c1C | 71
COC(=O)N1CCc2c(sc(NC(=O)c3cccs3)c2-c2nc3ccccc3s2)C1 | 76
O=C(NCCS(=O)(=O)NC1CCCCC1)c1ccccc1 | 53
CCOC(=O)c1ccc(S(=O)(=O)NCCOc2ccc(-c3ccc(F)cc3)nn2)cc1 | 54
O=C(CCCN1C(=O)/C(=C2\SC(=S)N(CCCC(=O)Nc3cccc(C(=O)O)c3)C2=O)SC1=S)Nc1cccc(C(=O)O)c1 | 54
NC(=O)C1Cc2ccccc2N1C(=O)c1cccs1 (centres undefined) | 53
CN(C)c1ccc(CCNC(=O)COc2ccc(Cl)cc2)cc1 | 70
C=Cc1ccc(CSc2nccn3nc(-c4ccc(OC)cc4)cc23)cc1 | 70
CC(C)S(=O)(=O)c1ccc(C(=O)N2CCNC(=O)C2(C)C)cc1 | 53
Cc1ccc(C(C)C)c(OCC(=O)N=Nc2c(O)[nH]c3ccc([N+](=O)[O-])cc23)c1 | 11*
O=S(=O)(c1ccc(-c2nc(-c3ccc(Cl)cc3)cs2)cc1)N1CCOCC1 | 50
SMILES | RMI FANCM FP
CCCN1CCCc2cc(CCNC(=O)Cc3ccc(F)cc3)ccc21 | 28*
NC(=O)c1c(NC(=O)CS(=O)(=O)c2ccccc2)sc2c1CCN(Cc1ccccc1)C2 | 21*
CCOc1ccc(S(=O)(=O)Nc2cc(-c3c(O)ccc4ccccc34)c(O)c3ccccc23)cc1 | 56
c1ccc2c(c1)nc1n2CCN1 | 65
Cc1ccc(-c2csc(NC(=O)c3nc4ccccc4s3)n2)o1 | 111
CC1(C)S[C@H](C(=O)O)N[C@H]1C(=O)O | 48
CCOC(=O)c1ccc(NC(=O)CCc2c(C)[nH]c(=O)[nH]c2=O)cc1 | 64
O=C(NCCCn1nc(-c2cccs2)ccc1=O)c1cc2ccccc2oc1=O | 64
O=C(O)c1ccc2c(c1)OCCO2 | 53
CC(C)C(NC(=O)c1cccs1)c1nc2ccccc2[nH]1 (centres undefined) | 82
CC(=O)N1CCc2c(sc(NC(=O)CSc3ccc(Cl)cc3)c2C(N)=O)C1 | -4*
CCCN1CCCc2cc(CCNC(=O)CC(C)(C)C)ccc21 | 77
CCOC(=O)N1CCN(CC(O)COc2ccc(-c3ccccc3)cc2)CC1 (centres undefined) | 65
Cc1ccc(-c2csc(NC(=O)c3ccc(N(C)C)cc3)n2)o1 | 81
COc1ccc(/C=N\N=C2\NC(=O)C(CC(=O)Nc3sc4c(c3C#N)CCCC4)S2)cc1 (centres undefined) | 58
COCCN1CCCc2ccc(NS(=O)(=O)Cc3cccc(C)c3)cc21 | 0*
Clc1ccc2c(N3CCCCC3)ccnc2c1 | 52
CCN1CCN(c2nc3ccccc3nc2C(C#N)S(=O)(=O)c2cccs2)CC1 (centres undefined) | 69
O=C(CSc1ncnc2[nH]ncc12)Nc1nc(-c2ccco2)c(-c2ccco2)s1 | -3*
O=C(NN1C(=O)C2C3c4ccccc4C(c4ccccc43)C2C1=O)c1ccncc1 (centres undefined) | 59
C(=N/Nc1nc2ccccc2s1)/c1ccco1 | 61
CCCSc1nnc(NC(=O)CSc2nnnn2-c2ccccc2F)s1 | 56
COc1cccc(CSc2nc(CC(=O)Nc3nnc(C)s3)cc(=O)[nH]2)c1 | 34*
COc1cccc(CNC(=O)Cn2c(=O)n(Cc3ccccc3Cl)c(=O)c3nccnc32)c1OC | 66
CCOC(=O)C1CCCN(C(=O)C(=O)c2cn(CC(=O)N3CCCC3)c3ccccc23)C1 (centres undefined) | 66
Cn1c(C(C#N)=C(O)CN2C(=O)c3ccccc3C2=O)nc2ccccc21 | 67
COc1nn(C)cc1C(=O)Nc1ccc(C(F)(F)F)cc1 | 57
CCn1nc(C)cc1C(=O)N=c1sc2cc(F)ccc2n1C | 98
CCN1CCc2c(sc(NC(=O)CCS(=O)(=O)c3ccc(F)cc3)c2C(N)=O)C1 | 37*

Assay outcomes (PubChem BioAssay)
